The source made the active and inactive calls. Rule for the calls: active = hit-call score of the fitted dose curve at least 0.9, where 1 is the maximum; inactive = score below 0.9.
Experiments:
Settings in all cases: mRNA level, 48 h; actives raise or lower the signal
[1] = read-out: Interleukin 6 Receptor (IL6R), IL6R (gene 3570); assay: LTEA_HepaRG_IL6R: Life Technologies and Expression Analysis (LTEA) Assay for Interleukin 6 Receptor (IL6R) using HepaRG (AID 2283510)
How it was run: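 Differentiated human HepaRG cells, plated 48 h then switched to serum-free induction medium, were dosed in duplicate for 48 h at eight half-log concentrations up to 100 uM in 0.5% DMSO. IL6R mRNA quantified by qRT-PCR, normalized to ACTB/GAPDH/POLR2A; bidirectional fit versus DMSO.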

[2] = read-out: Potassium channel subfamily K member 1 (KCNK1), KCNK1 (gene 3775); assay: LTEA_HepaRG_KCNK1: Life Technologies and Expression Analysis (LTEA) Assay for Potassium channel subfamily K member 1 (KCNK1) using HepaRG (AID 2283511)
How it was run: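 Gain or loss of KCNK1 mRNA is the read-out, quantified by qRT-PCR against three housekeeping genes after 48 h chemical treatment of human HepaRG liver cells. Concentrations ran from 100 uM downward in half-log steps, vehicle 0.5% DMSO.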

[3] = read-out: Keratin 19 (KRT19), KRT19 (gene 3880); assay: LTEA_HepaRG_KRT19: Life Technologies and Expression Analysis (LTEA) Assay for Keratin 19 (KRT19) using HepaRG (AID 2283512)
How it was run: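 Gene-expression endpoint in the human liver line HepaRG after 48 h exposure to up to 100 uM test chemical with 0.5% DMSO vehicle; KRT19 mRNA by qRT-PCR, analyzed bidirectionally versus DMSO.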

[4] = read-out: JUN Transcription Factor, JUN (gene 3725); assay: LTEA_HepaRG_JUN: Life Technologies and Expression Analysis (LTEA) Assay for JUN Transcription Factor using HepaRG (AID 2283513)
How it was run: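 Differentiated HepaRG cells were exposed to chemicals for 48 h in serum-free induction medium, 8 concentrations from 100 uM in half-log steps, 0.5% DMSO vehicle, in duplicate. JUN mRNA was quantified by TaqMan qRT-PCR, normalized to ACTB, GAPDH, POLR2A.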

[5] = read-out: Lipase C (LIPC), LIPC (gene 3990); assay: LTEA_HepaRG_LIPC: Life Technologies and Expression Analysis (LTEA) Assay for Lipase C (LIPC) using HepaRG (AID 2283514)
How it was run: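 Read-out is LIPC transcript level by TaqMan qRT-PCR, normalized to three housekeeping genes, after 48 h chemical treatment of human HepaRG liver cells. Curves span eight concentrations topping at 100 uM; activity in either direction scored relative to 0.5% DMSO.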

[6] = read-out: Lipoprotein lipase (LPL), LPL (gene 4023); assay: LTEA_HepaRG_LPL: Life Technologies and Expression Analysis (LTEA) Assay for Lipoprotein lipase (LPL) using HepaRG (AID 2283515)
How it was run: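 Read-out is LPL transcript level by qRT-PCR, normalized to three housekeeping genes and fitted bidirectionally against the DMSO control. Human HepaRG cells received chemicals for 48 h at up to 100 uM.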

[7] = read-out: MicroRNA 122 (MIR122), gene 406906; assay: LTEA_HepaRG_MIR122: Life Technologies and Expression Analysis (LTEA) Assay for MicroRNA 122 (MIR122) using HepaRG (AID 2283516); note: the transcript read is the microRNA miR-122
How it was run: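 Differentiated human HepaRG cells were exposed 48 h in serum-free induction medium to eight half-log concentrations (top 100 uM, 0.5% DMSO). Transcript level was measured by TaqMan qRT-PCR, normalized to ACTB, GAPDH and POLR2A, and fitted bidirectionally versus DMSO.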

[8] = read-out: matrix metalloproteinase-10 (MMP10), MMP10 (gene 4319); assay: LTEA_HepaRG_MMP10: Life Technologies and Expression Analysis (LTEA) Assay for matrix metalloproteinase-10 (MMP10) using HepaRG (AID 2283517)
How it was run: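 Gain or loss of MMP10 mRNA is fitted relative to the 0.5% DMSO vehicle. The human hepatic line HepaRG receives a 48-hour serum-free exposure, in duplicate, with a maximum concentration of 100 uM.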

[9] = read-out: MYC, MYC (gene 4609); assay: LTEA_HepaRG_MYC: Life Technologies and Expression Analysis (LTEA) Assay for MYC using HepaRG (AID 2283518)
How it was run: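 Cells are thawed, plated and cultured 48 h, then treated for 48 h with test chemicals (eight half-log concentrations from 100 uM, 0.5% DMSO vehicle). RNA is isolated and MYC expression quantified by qRT-PCR against three housekeeping genes.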

[10] = read-out: matrix metalloproteinase-3 (MMP3), MMP3 (gene 4314); assay: LTEA_HepaRG_MMP3: Life Technologies and Expression Analysis (LTEA) Assay for matrix metalloproteinase-3 (MMP3) using HepaRG (AID 2283519)
How it was run: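 HepaRG, human; 48 h dosing, 8 conc. (max 100 uM, half-log), duplicate, 0.5% DMSO. Readout: MMP3 transcript by Fluidigm TaqMan qRT-PCR, ACTB/GAPDH/POLR2A-normalised. Gain or loss fitted vs DMSO.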

[11] = read-out: Nuclear factor NF-kappa-B p105 subunit (Homo sapiens) (UniProt P19838); assay: LTEA_HepaRG_NFKB1: Life Technologies and Expression Analysis (LTEA) Assay for Nuclear Factor Kappa B Subunit 1 (NFKB1) using HepaRG (AID 2283521)
How it was run: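 Differentiated human HepaRG cells were exposed for 48 h in serum-free induction medium to eight concentrations (top 100 uM, half-log steps, 0.5% DMSO), in duplicate. NFKB1 mRNA was measured by TaqMan qRT-PCR, normalized to ACTB/GAPDH/POLR2A, and fitted bidirectionally against DMSO.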

[12] = read-out: Protein phosphatase 2A (PPP2R4), PTPA (gene 5524); assay: LTEA_HepaRG_PPP2R4: Life Technologies and Expression Analysis (LTEA) Assay for Protein phosphatase 2A (PPP2R4) using HepaRG (AID 2283522)
How it was run: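 Differentiated HepaRG cells in serum-free induction medium were exposed in duplicate for 48 h to eight concentrations, top 100 uM with half-log dilutions, in 0.5% DMSO. PPP2R4 mRNA was quantified by TaqMan qRT-PCR, normalized to ACTB, GAPDH and POLR2A.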

[13] = read-out: Phosphatase and tensin (PTEN), PTEN (gene 5728); assay: LTEA_HepaRG_PTEN: Life Technologies and Expression Analysis (LTEA) Assay for Phosphatase and tensin (PTEN) using HepaRG (AID 2283523)
How it was run: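 Read-out is PTEN transcript level by multiplexed TaqMan qRT-PCR after 48 h chemical treatment of human HepaRG cultures in serum-free induction medium. Concentrations spanned 100 uM downward in half-log steps, 0.5% DMSO throughout; activity fitted in both directions against vehicle.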

[14] = read-out: solute carrier (SLC22A1), SLC22A1 (gene 6580); assay: LTEA_HepaRG_SLC22A1: Life Technologies and Expression Analysis (LTEA) Assay for solute carrier (SLC22A1) using HepaRG (AID 2283524)
How it was run: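 HepaRG (human liver line), 48 h dosing in serum-free induction medium; 8 conc., half-log down from 100 uM, 0.5% DMSO vehicle, duplicates. Endpoint: SLC22A1 mRNA, qRT-PCR, housekeeping-normalized; gain/loss fit vs DMSO.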

[15] = read-out: Pyruvate Dehydrogenase Kinase 4 (PDK4), PDK4 (gene 5166); assay: LTEA_HepaRG_PDK4: Life Technologies and Expression Analysis (LTEA) Assay for Pyruvate Dehydrogenase Kinase 4 (PDK4) using HepaRG (AID 2283525)
How it was run: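 In this multiplexed human HepaRG expression assay, cells are treated 48 h with test chemicals across an eight-point range starting at 100 uM. PDK4 mRNA changes, normalized to ACTB/GAPDH/POLR2A, are fitted in both directions relative to vehicle.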

[16] = read-out: Nuclear factor erythroid 2-related factor 2 (Homo sapiens) (UniProt Q16236); assay: LTEA_HepaRG_NFE2L2: Life Technologies and Expression Analysis (LTEA) Assay for Nuclear factor erythroid 2-related factor 2 (NFE2L2) Transcription Factor using HepaRG (AID 2283527);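 note: TaqMan qRT-PCR transcript level normalised to ACTB GAPDH and POLR2A housekeeping genes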
How it was run: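 Transcript level of NFE2L2 is the read-out, measured by microfluidic TaqMan qRT-PCR and normalized to three housekeeping genes. Human HepaRG cultures received test chemical for 48 h at up to 100 uM in half-log steps. Gain or loss of signal is fitted relative to 0.5% DMSO.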

[17] = read-out: succinate dehydrogenase complex iron sulfur subunit B (SDHB), SDHB (gene 6390); assay: LTEA_HepaRG_SDHB: Life Technologies and Expression Analysis (LTEA) Assay for succinate dehydrogenase complex iron sulfur subunit B (SDHB) using HepaRG (AID 2283528)
How it was run: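 HepaRG, 48 h exposure, 8-pt half-log series from 100 uM in 0.5% DMSO, duplicates. Readout: SDHB mRNA by Fluidigm qRT-PCR vs housekeeping genes; bidirectional fit relative to DMSO.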

[18] = read-out: Signal transducer and activator of transcription 3 (Homo sapiens) (UniProt P40763); assay: LTEA_HepaRG_STAT3: Life Technologies and Expression Analysis (LTEA) Assay for Signal transducer and activator of transcription (STAT3) using HepaRG (AID 2283529)
How it was run: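 Read-out is STAT3 mRNA level by qRT-PCR, normalized to three housekeeping genes, in human HepaRG liver cells treated for 48 h. Concentrations ran from 100 uM downward in half-log steps; curves were fitted for gain or loss relative to 0.5% DMSO.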

[19] = read-out: Paternally Expressed 10 (PEG10), PEG10 (gene 23089); assay: LTEA_HepaRG_PEG10: Life Technologies and Expression Analysis (LTEA) Assay for Paternally Expressed 10 (PEG10) using HepaRG (AID 2283520)
How it was run: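 Differentiated HepaRG cells, plated 48 h then switched to serum-free induction medium, were exposed in duplicate for 48 h to eight half-log concentrations topping at 100 uM in 0.5% DMSO. PEG10 mRNA was quantified by TaqMan qRT-PCR, normalised to ACTB, GAPDH and POLR2A.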

[20] = read-out: NAD(P)H dehydrogenase [quinone] 1 (NQO1), NQO1 (gene 1728); assay: LTEA_HepaRG_NQO1: Life Technologies and Expression Analysis (LTEA) Assay for NAD(P)H dehydrogenase [quinone] 1 (NQO1) using HepaRG (AID 2283526)
How it was run: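 Differentiated HepaRG cells, plated 48 h and then switched to serum-free induction medium, were exposed in duplicate for 48 h to 8-point half-log concentrations up to 100 uM in 0.5% DMSO. mRNA measured by qRT-PCR, normalized to ACTB, GAPDH, POLR2A; bidirectional fit versus DMSO.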

Measured: AC50

Sequence of Nuclear factor erythroid 2-related factor 2 (Homo sapiens) (Q16236 whole entry, looked up): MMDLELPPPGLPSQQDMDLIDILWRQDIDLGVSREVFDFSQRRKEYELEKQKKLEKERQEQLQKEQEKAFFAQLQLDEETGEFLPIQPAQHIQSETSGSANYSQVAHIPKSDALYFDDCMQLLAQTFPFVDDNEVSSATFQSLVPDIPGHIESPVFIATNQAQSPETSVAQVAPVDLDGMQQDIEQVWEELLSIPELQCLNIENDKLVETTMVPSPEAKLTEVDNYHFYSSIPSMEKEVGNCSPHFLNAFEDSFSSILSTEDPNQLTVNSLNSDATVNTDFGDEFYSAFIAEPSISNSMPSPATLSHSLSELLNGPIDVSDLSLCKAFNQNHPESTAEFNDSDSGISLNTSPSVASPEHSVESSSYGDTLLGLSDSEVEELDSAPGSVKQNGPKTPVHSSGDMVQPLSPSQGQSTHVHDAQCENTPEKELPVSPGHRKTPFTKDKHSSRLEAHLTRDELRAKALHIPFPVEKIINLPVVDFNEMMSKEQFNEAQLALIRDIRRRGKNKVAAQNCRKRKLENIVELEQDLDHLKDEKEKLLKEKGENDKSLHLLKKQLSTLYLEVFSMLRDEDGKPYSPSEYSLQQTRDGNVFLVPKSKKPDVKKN
Sequence of Signal transducer and activator of transcription 3 (Homo sapiens) (P40763 whole entry, looked up): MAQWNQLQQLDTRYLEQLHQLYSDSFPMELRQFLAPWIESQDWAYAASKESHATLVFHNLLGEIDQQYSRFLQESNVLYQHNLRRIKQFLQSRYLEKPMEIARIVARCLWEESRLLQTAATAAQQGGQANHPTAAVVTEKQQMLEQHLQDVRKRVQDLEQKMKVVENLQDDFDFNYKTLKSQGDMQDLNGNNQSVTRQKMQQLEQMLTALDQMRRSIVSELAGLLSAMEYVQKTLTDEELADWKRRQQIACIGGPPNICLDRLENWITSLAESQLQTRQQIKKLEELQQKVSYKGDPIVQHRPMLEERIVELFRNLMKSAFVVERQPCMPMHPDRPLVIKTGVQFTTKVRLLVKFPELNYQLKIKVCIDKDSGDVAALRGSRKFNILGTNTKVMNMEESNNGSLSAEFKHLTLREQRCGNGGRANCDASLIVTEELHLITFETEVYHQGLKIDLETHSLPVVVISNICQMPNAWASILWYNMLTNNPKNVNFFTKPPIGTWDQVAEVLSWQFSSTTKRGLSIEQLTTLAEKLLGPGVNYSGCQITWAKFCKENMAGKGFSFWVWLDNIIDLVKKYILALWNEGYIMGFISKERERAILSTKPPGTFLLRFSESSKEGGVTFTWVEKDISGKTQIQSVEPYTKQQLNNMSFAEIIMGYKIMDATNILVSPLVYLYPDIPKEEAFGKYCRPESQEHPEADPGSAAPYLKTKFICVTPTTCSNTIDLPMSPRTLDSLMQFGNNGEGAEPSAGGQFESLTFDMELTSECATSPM
Sequence of Nuclear factor NF-kappa-B p105 subunit (Homo sapiens) (P19838 whole entry, looked up): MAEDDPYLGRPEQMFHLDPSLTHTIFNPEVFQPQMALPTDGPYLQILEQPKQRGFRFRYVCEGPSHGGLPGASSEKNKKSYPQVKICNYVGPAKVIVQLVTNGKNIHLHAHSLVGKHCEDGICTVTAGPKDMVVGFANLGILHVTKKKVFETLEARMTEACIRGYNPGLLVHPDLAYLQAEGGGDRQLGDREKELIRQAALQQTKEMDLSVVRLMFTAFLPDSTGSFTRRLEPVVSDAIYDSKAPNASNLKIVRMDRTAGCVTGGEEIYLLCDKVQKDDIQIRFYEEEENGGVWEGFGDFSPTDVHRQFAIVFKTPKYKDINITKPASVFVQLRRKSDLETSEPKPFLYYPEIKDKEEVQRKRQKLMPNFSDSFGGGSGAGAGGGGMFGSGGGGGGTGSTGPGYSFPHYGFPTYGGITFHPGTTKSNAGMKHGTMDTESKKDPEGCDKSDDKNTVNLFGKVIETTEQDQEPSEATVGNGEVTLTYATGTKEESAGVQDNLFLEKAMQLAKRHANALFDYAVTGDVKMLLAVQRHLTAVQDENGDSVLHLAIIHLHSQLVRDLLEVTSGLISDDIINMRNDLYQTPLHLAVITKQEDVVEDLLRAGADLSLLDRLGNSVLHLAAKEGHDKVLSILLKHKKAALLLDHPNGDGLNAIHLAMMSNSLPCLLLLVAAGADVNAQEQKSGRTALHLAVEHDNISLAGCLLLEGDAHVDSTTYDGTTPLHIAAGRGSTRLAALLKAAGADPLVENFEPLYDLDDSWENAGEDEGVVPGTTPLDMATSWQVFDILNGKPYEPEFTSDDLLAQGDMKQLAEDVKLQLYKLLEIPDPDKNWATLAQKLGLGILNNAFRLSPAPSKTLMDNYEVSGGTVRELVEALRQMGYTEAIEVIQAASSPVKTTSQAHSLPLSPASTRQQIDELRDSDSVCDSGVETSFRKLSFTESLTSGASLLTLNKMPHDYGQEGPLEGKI

CCN(CC)CCO
inactive: [1] | [2] | [3] | [4] | [5] | [6] | [7] | [8] | [9] | [10] | [11] | [12] | [13] | [14] | [15] | [16] | [17] | [18]

Clc1ccc(C(c2ccc(Cl)cc2)C(Cl)(Cl)Cl)cc1
inactive: [1] | [2] | [3] | [4] | [7] | [8] | [9] | [10] | [11] | [12] | [13] | [14] | [15] | [16] | [18]
active: [5] 84.5 µM | [6] 50 µM | [17] 17 µM

CN(C)[C@@H]1C(=O)C(C(N)=O)=C(O)[C@@]2(O)C(=O)C3=C(O)c4c(O)cccc4[C@@](C)(O)[C@H]3C[C@@H]12
inactive: [1] | [2] | [3] | [5] | [6] | [7] | [8] | [9] | [10] | [19] | [11] | [12] | [13] | [14] | [15] | [20] | [16] | [17] | [18]

CC(C)(C)OOC(C)(C)CCC(C)(C)OOC(C)(C)C
inactive: [1] | [2] | [3] | [4] | [5] | [6] | [7] | [8] | [9] | [10] | [12] | [13] | [14] | [15] | [17] | [18]

Nc1cc(Cl)cc(C(=O)O)c1Cl
inactive: [2] | [3] | [4] | [5] | [6] | [7] | [8] | [9] | [10] | [19] | [12] | [13] | [14] | [15] | [20] | [16] | [17] | [18]

CCCCCCCCOC(=O)c1ccc(C(=O)OCCCCCCCC)c(C(=O)OCCCCCCCC)c1
inactive: [1] | [2] | [3] | [4] | [5] | [6] | [7] | [8] | [10] | [19] | [11] | [12] | [13] | [14] | [15] | [20] | [16] | [17] | [18]

CC(C)COC(=O)c1ccccc1C(=O)OCC(C)C
inactive: [1] | [2] | [3] | [4] | [5] | [6] | [7] | [8] | [9] | [10] | [12] | [13] | [14] | [15] | [16] | [17] | [18]
